# Assay results reported in PubChem BioAssay.
# Assay: reversal of MRP1-mediated doxorubicin resistance, pilot screen, H69AR cells, doxorubicin co-treatment (AID 601)
# Details: H69AR cells, CellTiter-Glo, 72 h; compound alone cytotoxicity; at 10 µM
row,Compound,viability [%]
1,Cc1nnc(NC(=O)CCC(=O)N2CCC(C)CC2)s1,90.8
2,Cc1ccc(-c2ccc(=O)n(CC(=O)NCCCN3CCCCC3C)n2)cc1 (centres undefined),91.9
3,O=C(CN1CCN(Cc2ccccc2)CC1)Nc1ccc(Cl)cn1,85.1
4,O=C(Nc1cccc(OCC(=O)N2CCOCC2)c1)C1CCCCC1,112
5,O=C(CN1CCN(c2ccccn2)CC1)N1c2ccccc2CCc2ccccc21,107
6,CCOc1ccc(NC(=O)C2CC(=O)N(CC)C(=Nc3ccc4c(c3)OCO4)S2)cc1 (centres undefined),84
7,CNC(=O)NCCN1CCCC1=O,102
8,CCCNC(=O)c1cc(S(=O)(=O)N2CCc3ccccc32)ccc1F,97
9,Cc1cc(NC(=O)c2cnn3c(C(F)F)cc(C4CC4)nc23)no1,82.4
10,CCOC(=O)Cc1csc(/C(=N/O)C(N)=O)n1,92.6
11,O=C(COC(=O)c1cccc(S(=O)(=O)N2CCc3ccccc32)c1)NC1CCS(=O)(=O)C1 (centres undefined),102
12,CN1[C@@H](CC(=O)c2ccccc2)CCC[C@H]1C[C@H](O)c1ccccc1,84.1
13,O=C(CSc1n[nH]c(=O)[nH]c1=O)c1ccccc1,101
14,CC(O)Cn1cnc2c1c(=O)n(C)c(=O)n2C (centres undefined),95.8
15,O=C(CNCC1CCCO1)Nc1ccccc1-n1cccc1 (centres undefined),95.7
16,COc1cccc(N2CCN(CC(=O)c3c[nH]c4ccc(OC)cc34)CC2C)c1 (centres undefined),70.4
17,COC(=O)c1c(NC(=O)CCc2ccc(C)o2)sc(C)c1C,81.7
18,O=C(COC(=O)c1cc(S(=O)(=O)N2CCOCC2)cs1)c1ccccc1,99.9
19,Cc1ccc(S(=O)(=O)NCC(=O)OCN2C(=O)c3ccccc3C2=O)cc1,105
